Laboratory results: PubChem BioAssay AID1159580 (chemical genetic matrix, 2015)
Where “and” joins values, the source holds several entries; their conditions need not be identical. Equal entries are not always repeated. About 2,000 (36%) of roughly 5,500 compounds were called active. Inconclusive results (about 18%) are left out. No stated cut-off is given here; in the data, active means normalized growth mostly below about 0.91 (no sharp cut-off); inconclusive means no clear call, values can overlap the other calls; inactive means mostly above about 0.92. The list shows a part of the results.

Test: chemical genetic growth profiling, strain panel (AID 1159580);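 further: tested at 20 µM; growth read once vehicle control cultures reached saturation at 30 °C; 1 = growth at the plate median or of vehicle wells; lower values mean less growth of the strain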
Settings: S. cerevisiae deletion strains, growth OD

Measured: normalized growth

Oc1ccc(Cl)cc1Cc1cc(Cl)ccc1O
active: locus YAL013W, strain DEP1, hits give low values 0.0573 | locus YAL021C, strain ccr4, hits give low values 0.0695 | locus YAL026C, strain drs2, hits give low values 0.0747 | locus YAL030W, strain snc1, hits give low values 0.0569 | locus YBL061C, strain skt5, hits give low values 0.0645 | locus YBR009C, strain hhf1, hits give low values 0.0651 | locus YBR021W, strain FUR4, hits give low values 0.253 | locus YBR023C, strain chs3, hits give low values 0.07 | locus YBR171W, strain sec66, hits give low values 0.124 | locus YBR229C, strain ROT2, hits give low values 0.0685 | locus YBR231C, strain swc5, hits give low values 0.0629 | locus YBR279W, strain paf1, hits give low values 0.0982 | locus YCL011C, strain gbp2, hits give low values 0.0575 | locus YCL016C, strain dcc1, hits give low values 0.0745 | locus YCL029C, strain bik1, hits give low values 0.0624 | locus YCL061C, strain MRC1, hits give low values 0.107 | locus YCL069W, strain vba3, hits give low values 0.0848 | locus YCR088W, strain abp1, hits give low values 0.0882 | locus YDL005C, strain med2, hits give low values 0.0747 | locus YDL035C, strain GPR1, hits give low values 0.0712 | locus YDL040C, strain nat1, hits give low values 0.0791 | locus YDL074C, strain BRE1, hits give low values 0.092 | locus YDL101C, strain DUN1, hits give low values 0.0631 | locus YDL134C, strain PPH21, hits give low values 0.0596 | locus YDL185W, strain tfp1, hits give low values 0.0573 | locus YDL192W, strain arf1, hits give low values 0.0725 | locus YDR001C, strain nth1, hits give low values 0.107 | locus YDR069C, strain doa4, hits give low values 0.0709 | locus YDR101C, strain arx1, hits give low values 0.0668 | locus YDR137W, strain rgp1, hits give low values 0.0823 | locus YDR150W, strain NUM1, hits give low values 0.141 | locus YDR159W, strain sac3, hits give low values 0.0887 | locus YDR162C, strain NBP2, hits give low values 0.0492 | locus YDR195W, strain ref2 0.12 | locus YDR297W, strain sur2, hits give low values 0.0586 | locus YDR318W, strain mcm21, hits give low values 0.0649 | locus YDR334W, strain swr1, hits give low values 0.0861 | locus YDR335W, strain msn5, hits give low values 0.0832 | locus YDR388W, hits give low values 0.0554 | locus YDR392W, strain spt3, hits give low values 0.0992 | locus YDR502C, strain sam2, hits give low values 0.0624 | locus YEL003W, strain gim4, hits give low values 0.0565 | locus YEL037C, strain rad23, hits give low values 0.271 | locus YEL061C, strain CIN8 (second series), hits give low values 0.0757 | locus YEL061C, strain CIN8, hits give low values 0.0536 | locus YER015W, strain faa2, hits give low values 0.0622 | locus YER016W, strain bim1, hits give low values 0.0644 | locus YER110C, hits give low values 0.0746 | locus YER111C, strain swi4, hits give low values 0.0777 | locus YER155C, strain BEM2 (second series), hits give low values 0.109 | locus YER155C, strain BEM2, hits give low values 0.0649 | locus YER167W, strain BCK2, hits give low values 0.0527 | locus YFR010W, strain ubp6, hits give low values 0.185 | locus YGL078C, strain dbp3, hits give low values 0.0765 | locus YGL086W, strain mad1, hits give low values 0.0581 | locus YGL167C, strain pmr1, hits give low values 0.0782 | locus YGL173C, strain kem1, hits give low values 0.101 | locus YGL227W, strain vid30, hits give low values 0.0709 | locus YGL240W, strain doc1, hits give low values 0.08 | locus YGL248W, strain PDE1, hits give low values 0.0764 | locus YGL253W, strain hxk2, hits give low values 0.0817 | locus YGR078C, strain PAC10, hits give low values 0.0754 | locus YGR135W, strain pre9, hits give low values 0.0765 | locus YGR229C, strain SMI1, hits give low values 0.0636 | locus YGR252W, strain gcn5, hits give low values 0.146 | locus YHR013C, strain ard1, hits give low values 0.109 | locus YHR027C, strain rpn1, hits give low values 0.0641 | locus YHR030C, strain SLT2, hits give low values 0.0512 and 0.0939 | locus YHR079C, strain IRE1 (second series), hits give low values 0.0561 | locus YHR079C, strain IRE1, hits give low values 0.102 | locus YHR094C, strain hxt1, hits give low values 0.0607 | locus YHR129C, strain ARP1, hits give low values 0.0651 | locus YHR142W, strain chs7, hits give low values 0.0876 | locus YHR200W, strain rpn10, hits give low values 0.0673 | locus YIL066C, strain RNR3, hits give low values 0.0647 | locus YIL073C, strain SPO22, hits give low values 0.114 | locus YIL125W, strain kgd1, hits give low values 0.0642 | locus YIR030C, strain dcg1, hits give low values 0.0657 | locus YJL092W, strain hpr5, hits give low values 0.111 | locus YJL095W, strain BCK1 (second series), hits give low values 0.057 | locus YJL095W, strain BCK1, hits give low values 0.0553 and 0.0954 | locus YJL115W, strain asf1, hits give low values 0.201 | locus YJL129C, strain trk1, hits give low values 0.0878 | locus YJL134W, strain LCB3, hits give low values 0.0583 | locus YJL154C, strain vps35, hits give low values 0.0851 | locus YJL164C, strain tpk1, hits give low values 0.0647 | locus YJL166W, strain qcr8, hits give low values 0.0615 | locus YJL168C, strain set2, hits give low values 0.0792 | locus YJL187C, strain SWE1 (second series), hits give low values 0.0719 | locus YJL187C, strain SWE1, hits give low values 0.0599 | locus YJR043C, strain POL32, hits give low values 0.0779 | locus YJR066W, strain TOR1, hits give low values -0.000659
